Assay results as given in PubChem BioAssay (NCI).
This is part of a sample that, as a whole, favours compounds with a hit. Of some 83,000 tested, about 20% had one in any assay.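 Testing used 96-well plates and a 48-hour single-concentration exposure. Example: -40 means 40% of the starting cells died.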 A number with no mark means an inactive call. Activity calls are given as the source filed them. How the source made its calls: active means growth percent below 10; inactive means the rest.

What was measured:
Assay in all cases: NCI-60 one-dose screen, 48 h (100 = growth as untreated, 0 = no growth, -100 = all killed)
HOP-62 NSCLC = conditions: 10 µM unless noted
NCI-H460 lung = conditions: 10 µM unless noted
A549/ATCC NSCLC = conditions: 10 µM unless noted
786-0 renal = conditions: 10 µM unless noted
K-562 leukemia = conditions: 10 µM unless noted
MALME-3M melanoma = conditions: 10 µM unless noted
RXF 393 renal = conditions: 10 µM unless noted
SF-295 CNS = conditions: 10 µM unless noted
SF-539 CNS = conditions: 10 µM unless noted
UACC-257 melanoma = conditions: 10 µM unless noted
SNB-75 CNS = conditions: 10 µM unless noted
UO-31 renal = conditions: 10 µM unless noted
A498 renal = conditions: 10 µM unless noted
HL-60(TB) leukemia = conditions: 10 µM unless noted
MOLT-4 leukemia = conditions: 10 µM
RPMI-8226 leukemia = conditions: 10 µM unless noted
OVCAR-4 ovarian = conditions: 10 µM unless noted
HCC-2998 colon = conditions: 10 µM unless noted
CAKI-1 renal = conditions: 10 µM unless noted
BT-549 breast = conditions: 10 µM

Row | Compound | growth (HOP-62 NSCLC) | growth (NCI-H460 lung) | growth (A549/ATCC NSCLC) | growth (786-0 renal) | growth (K-562 leukemia) | growth (MALME-3M melanoma) | growth (RXF 393 renal) | growth (SF-295 CNS) | growth (SF-539 CNS) | growth (UACC-257 melanoma) | growth (SNB-75 CNS) | growth (UO-31 renal) | growth (A498 renal) | growth (HL-60(TB) leukemia) | growth (MOLT-4 leukemia) | growth (RPMI-8226 leukemia) | growth (OVCAR-4 ovarian) | growth (HCC-2998 colon) | growth (CAKI-1 renal) | growth (BT-549 breast)
1 | C#CC1(O)CCC2(C)C(CCC3C4CCC(=O)C4(C)CCC32)C1 (stereo not drawn) | 94.3% | 102% | 92% | 97.4% | 92.6% | 103% | 110% | 94.1% | 97.2% | 93.9% | 84.4% | 86.8% | 98.2% | 93.5% | 97.3% | 83.7% | 95.8% | 106% |  | 
2 | S=P(N1CCCCCC1)(N1CC1)N1CC1 | 94.8% | 107% | 104% | 103% | 97% | 90.3% | 124% | 117% | 102% | 106% | 98.7% | 104% | 107% | 84.3% | 33.4% |  | 117% | 93.8% | 96.3% | 102%
3 | O=c1[nH]c2cc(Cl)ccc2n1C1CCN(CCCC(c2ccc(F)cc2)c2ccc(F)cc2)CC1 | 67.2% | -49.2% (active) |  | 11.5% | -59.9% (active) | -1.17% (active) | 30.5% | -27.6% (active) | 15.5% | -81.4% (active) | 60.7% | -48.3% (active) | -90.2% (active) | -70.7% (active) | -28.3% (active) | -52.8% (active) | 56.6% | -63.4% (active) | 30% | 78.4%
4 | COc1ccc(OC)c(/C=C(/C)[N+](=O)[O-])c1 | 38.9% | 33.1% | 75.8% | 90.9% | 4.29% (active) |  | -18.5% (active) | 110% | 84.4% | 0.553% (active) | 77.2% | -46.3% (active) | 110% | 62.3% | 0.523% (active) | -21.9% (active) | 64.4% | 106% | 6.25% (active) | 
5 | Cc1cc(CCl)c(C)cc1CCl | 15.3% | 4.86% (active) | 55% | 36.9% | 63.8% | 82.9% | 93.3% | 25.7% |  | 62.1% | 48.4% | 33.9% | 84.6% | 15.3% | 29.7% | 26.4% | 83.4% | 71.4% | 5.81% (active) | 68.8%
6 | CC(=O)[O][Hg][CH2]C1(C)COC(C)([CH2][Hg][O]C(C)=O)CO1 (stereo not drawn) | 120% | 78.1% |  | 79% | -30.8% (active) |  |  | 69.2% | -87.2% (active) | 93.6% | 38% | -39.3% (active) | 75.8% | 74.4% | -19.9% (active) | 26% | 123% | 4.37% (active) | -100% (active) | -100% (active)
7 | C[CH2][Pb]([CH2]C)([CH2]C)[O]C(=O)c1ccc(N)cc1 | 89.3% | 69.5% |  | 80.2% | 38.6% | 40.3% | 34.2% | 91.2% | 87.4% |  | 47.2% | 52.1% | 60.3% | 56.1% | 60.5% | 59.1% | 57% | 67.5% | 65.5% | 56.9%
8 | [Br][Pb]([c]1ccccc1)([c]1ccccc1)[c]1ccccc1 | -97.7% (active) | -100% (active) | -99.2% (active) | -96.3% (active) | -46.7% (active) |  | -83.2% (active) |  | -90.6% (active) | -99% (active) | -100% (active) | -99.8% (active) | -100% (active) | -39.9% (active) | -24.4% (active) | -29.8% (active) | -100% (active) | -94.6% (active) | -100% (active) | 
9 | COC(=O)C[Se]C(=O)c1ccccc1OC(C)=O | 32.7% | 76.5% | 33.7% | 89.8% | 79% | 69.9% | 78.9% | 53.3% | 75.1% | 59.7% |  | 35.7% |  | -4.01% (active) | 86% | 96% | 54.4% | 62.1% | 87.8% | 71.9%
